Rows were chosen to be rich in hits. Some 4.1% of all compounds tested hit in one or more screens of this group.
hcDAF12 agonist – H. contortus DAF-12 activation, primary screen; HEK293 hcDAF-12 lit1-tk-luc reporter, luminescence; 0% DMSO, 100% Δ7-dafachronic acid; activation, % at 6.8 µM; AID 652067; 1.4% of 370,000 active;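 active means activation above the mean of all tested compounds plus 3 SD, cut at about 5.5% in these data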;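 further: 100% = response to 3 µM Δ7-dafachronic acid high control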
DAX1 inh-1 – inhibitors of human orphan nuclear receptor DAX1 (NR0B1) | P51843 | 0.99% of 340,000 active | HEK293 Gal4-DAX1 luciferase reporter, luminescence | AID 504766 | inhibition, % at 6.75 µM;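 active means inhibition above the mean over all tested compounds plus 3 SD, cut at about 4.2% in these data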;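 further: 0% = DAX1-transfected cells with DMSO and 100% = empty-vector control cells with DMSO; inhibition shows as a rise in luminescence from relieved DAX1 repression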
Target sequence (P51843 207-470 limits assumed): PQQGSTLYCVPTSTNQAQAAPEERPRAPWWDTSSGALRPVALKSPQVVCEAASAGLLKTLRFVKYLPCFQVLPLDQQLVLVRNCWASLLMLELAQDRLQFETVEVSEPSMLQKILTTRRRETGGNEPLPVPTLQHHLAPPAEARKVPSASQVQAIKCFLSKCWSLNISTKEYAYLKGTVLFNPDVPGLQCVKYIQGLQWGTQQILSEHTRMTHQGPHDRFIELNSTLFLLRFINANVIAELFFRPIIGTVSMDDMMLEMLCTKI
ssDAF-12 act – S. stercoralis DAF-12 activation, primary screen; HEK293 ssDAF-12/GRIP1 lit1-tk-luc reporter, luminescence; % of 3 µM dafachronic acid response; activation, % at 6.8 µM; AID 652126; 1% of 370,000 active;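 active means activation above the mean over all tested compounds plus 3 SD, cut at about 0.9% in these data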;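 further: 0% = DMSO-only wells and 100% = 3 µM delta7-dafachronic acid wells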
hgDAF12 agonist – activates the H. glycines DAF-12 receptor ligand-binding domain. 1.8% of 370,000 active. HEK293 GAL4-hgDAF12 UAS-luciferase reporter, agonist luminescence; normalized to butyrate control. AID 687014. activation, % at 6.8 µM;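 active means activation above a cutoff set at the mean of all screened compounds plus 3 SD, cut at about 10% in these data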;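 further: 0% = DMSO wells and 100% = sodium butyrate wells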
DAX1 inh-2 – inhibitors of DAX1 repression of SF-1 activated StAR promoter | HEK293T StAR-luciferase reporter, SF-1/DAX-1 repression relief | inhibition, % at 6.8 µM | 1.1% of 370,000 active;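 active means inhibition above the mean over all tested compounds plus 3 SD, cut at about 3.6% in these data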;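 further: 0% = DAX-1 cells with DMSO and 100% = cells lacking DAX-1 with DMSO; higher inhibition means more luminescence from relief of DAX-1 repression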
* marks the source's active call; other numbers are inactive results; . = no result shown.

SMILES	hcDAF12 agonist	DAX1 inh-1	ssDAF-12 act	hgDAF12 agonist	DAX1 inh-2
C=CCn1c(SCC(N)=O)nnc1-c1ccc(C)cc1	-1	.	-1	0	0
Cn1cc(Cl)c(C(=O)Nc2nccs2)n1	-1	1	0	6	1
O=C(NCCCN1CCOCC1)c1ccccc1N1C(=O)[C@@H]2Cc3c([nH]c4ccccc34)C(c3ccc(F)cc3)N2C1=O (stereo partly specified)	1	1	-1	2	-1
Oc1ccc(-c2nc3ccccc3s2)c(O)c1	1	1	0	8	3
O=[N+]([O-])c1cccnc1Nc1ccc(Cl)cc1	2	0	-1	4	0
COc1ccc(NC(=O)C(NC(=O)Cc2cccs2)c2ccc(C)cc2)cc1 (stereo unspecified)	-1	4.7*	-1	7	0
COc1ccc(C(=O)Cn2cnc3ccccc3c2=O)c(OC)c1	3	1	-1	6	3.6*
Cn1nnc(-c2ccc(OCc3ccccc3F)cc2)n1	2	2	1.0*	9	3.8*
COC(=O)CCCCCCCC(=O)Nc1nnc(C(F)(F)F)s1	-1	6.1*	-1	-2	0
COC(=O)CCC(=O)c1oc2ccc(Br)cc2c1N	1	3	0	11*	3
O=C(NC1CC(=O)c2sccc21)c1ccc(Cl)cc1Cl (stereo unspecified)	1	1	0	10	3.7*
Cc1cccn2c(=O)c3cc(C(=O)NC(C)c4ccccc4)c(=N)n(CCCn4ccnc4)c3nc12 (stereo unspecified)	0	4	-2	11*	0
CCOC(=O)C1CCCN(C(=O)c2ccc(-c3ccccc3Cl)o2)C1 (stereo unspecified)	0	0	0	7	4.3*
COc1ccc2ccccc2c1/C=N/N1C(=O)CSC1=S	1	-1	0	-1	0
NC(=O)c1ccccc1Nc1nc(NCCO)nc(N2CCCC2)n1	-1	4.4*	-1	0	1
CC1ON=C(c2cccc3ccccc23)N(C)C1=O (stereo unspecified)	0	.	-1	2	1
O=S1(=O)CC=C(CSC(=S)NC2CCS(=O)(=O)C2)C1 (stereo unspecified)	-1	4.3*	0	4	0
COCCN=C1S/C(=C\c2cc(C)n(-c3ccc(F)cc3F)c2C)C(=O)N1C	5.7*	.	0	4	.
O=C(N/N=C/C(Cl)=C/c1ccccc1)c1ccncc1	0	.	-1	1	-1
CSCCC(NS(=O)(=O)c1ccc2c(c1)oc(=O)n2C)C(=O)NCc1ccc(C)cc1 (stereo unspecified)	-1	2	-1	1	0
COc1ccc2cc(-c3cccc4[nH]cc(C)c34)ccc2c1	3	.	1.5*	-1	-1
c1ccc(Oc2ccc(-c3ccn[nH]3)cc2)cc1	3	4.6*	1	8	1
COc1ccc(-c2nc3ccccn3c2CN2CCN(c3ccccc3F)CC2)cc1	0	4.4*	-1	6	1
Nc1ccccc1NC(=O)c1ccccc1N	0	0	0	5	0
COC(=O)N1Cc2ccnnc2CC1c1ccccc1-c1ccc(F)cc1 (stereo unspecified)	-2	.	0	-3	1
SMILES	hcDAF12 agonist	DAX1 inh-1	ssDAF-12 act	hgDAF12 agonist	DAX1 inh-2
COc1ccc2[nH]c(N=Nc3ccccc3C)c(O)c2c1	6.5*	1	0	9	0
CCOC(=O)[C@@]12CN(C(=O)OC(C)(C)C)CC=C1N(Cc1ccc(OC)cc1)C(=O)[C@H]2CC(=O)N1CCC(c2ccccc2)CC1	-3	.	-2	-5	-1
CC(=O)Nc1ccc(/C=C/c2nc3ccccc3o2)cc1	4	4.5*	0	13*	2
O=C(Nc1ccc2c(c1)Cc1ccccc1-2)c1ccc(Br)o1	-1	0	-1	6	0
COCCN1C[C@@H](CO)O[C@@H](n2cnc3c(NCc4ccc(F)cc4)ncnc32)C1	1	.	-1	1	0
N#Cc1ccccc1NC(=O)c1cc(=O)c2ccccc2o1	-1	1	-2	11*	1
COc1cccc(-c2cc(NC=O)c3ncc(-c4ccc(C(C)=O)cc4)n3c2)c1	5	.	0	11*	-5
Cc1ccc2nc(-c3cccc(S(=O)(=O)N(C)C)c3)cn2c1	2	0	0	11*	1
CNc1cncc(-c2cccc(OC)c2F)n1	3	.	1	9	4.2*
Cc1sc2nc(SCC(=O)N3CCOCC3)[nH]c(=O)c2c1-c1ccccc1	-2	0	-1	-2	1
Cc1csc(NC(=O)C2CC(=O)N(c3ccc(C)c(C)c3)C2)n1 (stereo unspecified)	-1	0	1.6*	0	-1
Nc1ccc2oc(-c3cccc(Br)c3)nc2c1	.	1	.	.	.
O=C(O)c1ccc(-n2c(-c3cc(C4CC4)[nH]n3)n[nH]c2=S)cc1	-1	4.6*	-1	-1	1
CCn1c(SCC(=O)Nc2cc(C)on2)nc2c([nH]c3ccccc32)c1=O	6.0*	0	0	1	1
CC(C)(C)c1nc(SCC(=O)c2ccccc2)c2ccccc2n1	1	3	-1	9	0
COc1ccc2ccccc2c1C=Nn1c(-c2cc(-c3ccccc3)n[nH]2)n[nH]c1=S	-1	.	0	0	0
N/C(=N\OC(=O)c1cccc(Br)c1)c1ccc(Br)cc1	2	0	0	4	0
O=C(NCC(=O)N1CCOCC1)c1ccc(Br)o1	-1	3	-1	2	3.7*
CCC(C)N(C(=O)c1ccc(CNC(=O)c2cccc(Br)c2)cc1)C(C)CC (stereo unspecified)	-2	.	-2	-4	-1
COc1ccc2oc(-c3ccc(C)c(NC(=O)c4ccc(N5CCOCC5)c([N+](=O)[O-])c4)c3)nc2c1	3	1	0	11*	2
CSc1ccc(Cc2ccc(Cl)cc2Cl)nn1	0	4.3*	-1	4	1
O=C(O)C(O)Cc1c[nH]c2ccccc12 (stereo unspecified)	4	4.7*	0	5	0
Nc1nc(SCC(=O)Nc2ccc(Cl)cn2)n[nH]1	-2	0	0	-2	0
O=C(NCCN1CCOCC1)c1ccc(CS(=O)(=O)c2c(Cl)cccc2Cl)o1	-2	7.2*	-1	-2	0
COCc1nnc(NC(=O)CCc2ccc(OC)cc2)s1	-2	-1	-2	0	0
CC(=O)c1ccc(NC(=S)NCc2cccnc2)cc1	-1	6.1*	-2	-2	-2
Clc1ccc(SCc2cn3ccsc3n2)cc1	1	2	-1	11*	1
CCOc1ccc(NC(=O)N(C2CCCCC2)C(C)c2ccncc2)cc1 (stereo unspecified)	3	0	1.6*	1	0
Cc1ccc2c(c1)C(CS(=O)(=O)NCCc1ccccc1)NC2 (stereo unspecified)	-2	.	-1	0	-1
CCc1nn(C(CC)C(=O)NCCCN2CC(C)CC(C)C2)c(=O)c2cc3oc(C)cc3n12 (stereo unspecified)	2	0	-1	-1	2

Compound activity: PubChem, The Scripps Research Institute Molecular Screening Center
